Molecules are shown by their SMILES. Results filed as inconclusive are left out. Calls of active or inactive are those of the source. Unless noted, calls follow the shape of the dose curve; as a rule, active = well fitted curve in the direction sought with a large enough effect; inconclusive = small, poorly fitted or top-dose-only effect, or another doubt; inactive = no such curve, though single readings can be large; an effect the other way counts as inactive or inconclusive.

The target of assay [1] is Atrial natriuretic peptide receptor 2 (Homo sapiens) (UniProt P20594). In words: Natriuretic polypeptide receptor (hNpr2) antagonism - Pilot subtype selectivity assay (AID 1347050; calls by dose curve; also: potency is read from the fitted curve at half-maximal effect). The procedure, abridged:
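cGMP-sensor HEK293/hNpr2 cells; 2% GloSensor reagent 2 h RT; compounds 30 min; baseline luminescence read; 1 nM hNppC agonist 20 min RT; final luminescence read by CCD camera. Antagonism = reduced post-agonist signal.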

Assay [2] can be described thus: NS1 protein of Zika virus - qHTS assay to identify small molecule inhibitors in human HEK 293 cells (AID 1347053). Also: series mostly up to about 46 µM; nearly all actives have a fitted effect of over 55% in size. The procedure, abridged: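 HEK 293; 20 h pre-culture, 37 C/5% CO2; cpd 1 h pre-infection; ZIKV MR766, MOI = 0.5, 24 h, 37 C; TR-FRET NS1 readout (two anti-NS1 Abs); norm. to no-virus vs infected.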
In general terms: Quantitative high-throughput screening tests each substance at several concentrations.

For assay [3], the target named is T1, Tyrosine-protein phosphatase non-receptor type substrate 1 (Homo sapiens) + Leukocyte surface antigen CD47 (Homo sapiens) (UniProt P78324+Q08722). Description: CD47-SIRPalpha protein protein interaction - LANCE assay qHTS validation (AID 1347057; active = well fitted curve in the direction sought with a large enough effect in the signal ratio, with a control signal flat, not every such curve was filed as active; the % refers to the signal ratio; also: series mostly up to about 38 µM). The procedure, abridged: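 First, His-tagged CD47 and Eu-labelled anti-His antibody met the compound for 30 min; next, site-specifically biotinylated SIRPalpha was added for 30 min; finally streptavidin-APC was added before reading the TR-FRET ratio.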
(TR-FRET usually uses a lanthanide donor and a delayed reading to cut background.)

Assay [4] addresses T1, Tyrosine-protein phosphatase non-receptor type substrate 1 (Homo sapiens) + Leukocyte surface antigen CD47 (Homo sapiens). Description: CD47-SIRPalpha protein protein interaction - Alpha assay qHTS validation (AID 1347059).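 Also: bead proximity luminescence from CD47 binding SIRPalpha after compound preincubation with SIRPalpha.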 The method in brief:
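Soluble extracellular domains: Avi-tag biotinylated SIRPalpha (25 nM) preincubated 30 min RT with compound, then 6His-CD47 (12.5 nM) 30 min; Ni-NTA acceptor and streptavidin donor beads (10 ug/mL) 30 min, AlphaScreen read. PBS pH 7.4, 0.05% IGEPAL.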

In assay [5] the target is Parathyroid hormone/parathyroid hormone-related peptide receptor (Homo sapiens) (UniProt Q03431). Description: qHTS for PTHR1 Agonists: Optimization Screen against the NCGC LOPAC library (AID 1347079).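 Also: GloSensor cAMP luminescence in HEK-293 GP2 cells expressing human PTHR1 with IBMX.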 The method in brief: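 Compounds were tested across a qHTS titration. PTHR1-expressing GP2 cells report cAMP rises via GloSensor luminescence after 1 hr compound exposure at 37C with IBMX present.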

The nature of assay [6]: qHTS of pediatric cancer cell lines to identify multiple opportunities for drug repurposing: Primary screen for TC32 cells (AID 1347089). Also: nearly all actives have a fitted effect of over 60% in size. The procedure, abridged:
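TC32 cells, 500-1,000/well in growth medium, compound-treated 48 h at 37 °C; viability from CellTiter-Glo luminescence. Primary screen: MIPE 11-point (0.78 nM–46 µM final), NPC 8-point (0.59 nM–46 µM final); confirmatory at 11-point dilutions.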

Assay [7] in a line: qHTS of pediatric cancer cell lines to identify multiple opportunities for drug repurposing: Primary screen for DAOY cells (AID 1347090). Also: series mostly up to about 46 µM; nearly all actives have a fitted effect of over 55% in size. The procedure, abridged:
(§1)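 Eight- or eleven-point concentration series, 48 h treatment at 37 degrees C in growth media; readout CellTiter-Glo luminescence. Potency and efficacy were taken from the concentration-response curves.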

Assay [8] in a line: qHTS of pediatric cancer cell lines to identify multiple opportunities for drug repurposing: Primary screen for SJ-GBM2 cells (AID 1347091). The method in brief: as §1
Assay [9] is described as follows: qHTS of pediatric cancer cell lines to identify multiple opportunities for drug repurposing: Primary screen for A673 cells (AID 1347092). Also: nearly all actives have a fitted effect of over 45% in size. The method in brief: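 A673 cells (500-1,000 cells/well) were treated 48 hours at 37 degrees C with compounds at 11-point (0.78 nM to 46 µM) or 8-point (0.59 nM to 46 µM) dilutions. Viability read by CellTiter-Glo luminescence; concentration-response curves fitted.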

Assay [10] in a line: qHTS of pediatric cancer cell lines to identify multiple opportunities for drug repurposing: Primary screen for SK-N-MC cells (AID 1347093). Also: series mostly up to about 46 µM. The procedure, abridged:
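Metabolically active cells were quantified by ATP-dependent luminescence (CellTiter-Glo, 15 min at room temperature) following 48 h treatment. Cells had been plated at 500-1,000 per well and settled for 5 h beforehand.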

The nature of assay [11]: qHTS of pediatric cancer cell lines to identify multiple opportunities for drug repurposing: Primary screen for BT-37 cells (AID 1347094). Also: series mostly up to about 57 µM. The procedure, abridged:
(§2)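 Readout: CellTiter-Glo luminescence, 48 h treatment. Controls DMSO (neutral) and bortezomib 2.3 µM final (positive). Potency and efficacy taken from primary-screen concentration-response curves.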

Assay [12] can be described thus: qHTS of pediatric cancer cell lines to identify multiple opportunities for drug repurposing: Primary screen for NB-EBc1 cells (AID 1347095). The procedure, abridged:
as §2

Assay [13] can be described thus: qHTS of pediatric cancer cell lines to identify multiple opportunities for drug repurposing: Primary screen for U-2 OS cells (AID 1347096). Also: nearly all actives have a fitted effect of over 50% in size. The procedure, abridged:
(§3)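 Cells (500-1,000/well) in growth media were settled 5 h at 37 degrees C, then given compounds for 48 h. Viability was read as CellTiter-Glo luminescence. Primary runs used MIPE at 11 points (0.78 nM-46 µM) and NPC at 8 points (0.59 nM-46 µM); follow-ups used 11 points.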

Assay [14] is described as follows: qHTS of pediatric cancer cell lines to identify multiple opportunities for drug repurposing: Primary screen for Saos-2 cells (AID 1347097). Also: nearly all actives have a fitted effect of over 40% in size. The method in brief: as §2
A short description of assay [15]: qHTS of pediatric cancer cell lines to identify multiple opportunities for drug repurposing: Primary screen for SK-N-SH cells (AID 1347098). Also: nearly all actives have a fitted effect of over 65% in size. The procedure, abridged:
(§4)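 Cells (500-1,000/well) rested 5 h, then received compounds for 48 h; metabolically active cells were measured by CellTiter-Glo luminescence. Final concentrations spanned up to 46 µM (MIPE, 11-point) or 0.59 nM-46 µM (NPC, 8-point) in primary screens, 11-point in follow-ups.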

Assay [16] is described as follows: qHTS of pediatric cancer cell lines to identify multiple opportunities for drug repurposing: Primary screen for NB1643 cells (AID 1347099). Also: nearly all actives have a fitted effect of over 50% in size. The procedure, abridged: as §2
Assay [17] can be described thus: qHTS of pediatric cancer cell lines to identify multiple opportunities for drug repurposing: Primary screen for LAN-5 cells (AID 1347100). The procedure, abridged: as §3
The nature of assay [18]: qHTS of pediatric cancer cell lines to identify multiple opportunities for drug repurposing: Primary screen for BT-12 cells (AID 1347101). Also: nearly all actives have a fitted effect of over 25% in size. The method in brief:
as §4

The nature of assay [19]: qHTS of pediatric cancer cell lines to identify multiple opportunities for drug repurposing: Primary screen for Rh18 cells (AID 1347102). Also: nearly all actives have a fitted effect of over 65% in size. The procedure, abridged:
as §3

Assay [20] can be described thus: qHTS of pediatric cancer cell lines to identify multiple opportunities for drug repurposing: Primary screen for OHS-50 cells (AID 1347103). Also: nearly all actives have a fitted effect of over 40% in size. The procedure, abridged:
as §4

T1 sequence (P78324 whole entry, looked up): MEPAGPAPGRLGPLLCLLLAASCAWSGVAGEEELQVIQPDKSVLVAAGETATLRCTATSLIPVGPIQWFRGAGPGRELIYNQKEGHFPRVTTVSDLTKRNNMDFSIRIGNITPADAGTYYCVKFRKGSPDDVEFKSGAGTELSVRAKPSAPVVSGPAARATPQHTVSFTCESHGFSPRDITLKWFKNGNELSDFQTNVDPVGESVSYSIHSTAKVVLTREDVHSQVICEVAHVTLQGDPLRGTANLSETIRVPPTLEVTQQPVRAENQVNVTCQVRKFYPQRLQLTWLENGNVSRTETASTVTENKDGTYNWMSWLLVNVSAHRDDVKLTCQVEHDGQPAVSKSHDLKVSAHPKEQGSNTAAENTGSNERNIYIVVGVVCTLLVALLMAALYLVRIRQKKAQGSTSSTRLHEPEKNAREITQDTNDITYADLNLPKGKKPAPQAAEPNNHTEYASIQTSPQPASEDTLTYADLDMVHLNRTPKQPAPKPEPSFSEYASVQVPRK
T1 sequence (Q08722 whole entry, looked up): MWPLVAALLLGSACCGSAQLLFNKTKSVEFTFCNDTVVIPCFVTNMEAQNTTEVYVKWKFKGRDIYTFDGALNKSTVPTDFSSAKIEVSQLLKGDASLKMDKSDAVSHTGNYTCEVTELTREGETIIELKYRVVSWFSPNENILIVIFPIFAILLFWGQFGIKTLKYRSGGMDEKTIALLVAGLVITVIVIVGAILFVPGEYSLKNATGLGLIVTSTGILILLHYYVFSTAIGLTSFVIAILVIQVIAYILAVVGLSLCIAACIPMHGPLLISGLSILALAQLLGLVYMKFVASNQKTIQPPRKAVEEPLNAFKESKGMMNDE
Chain of Parathyroid hormone/parathyroid hormone-related peptide receptor (Homo sapiens) (Q03431 whole entry, looked up): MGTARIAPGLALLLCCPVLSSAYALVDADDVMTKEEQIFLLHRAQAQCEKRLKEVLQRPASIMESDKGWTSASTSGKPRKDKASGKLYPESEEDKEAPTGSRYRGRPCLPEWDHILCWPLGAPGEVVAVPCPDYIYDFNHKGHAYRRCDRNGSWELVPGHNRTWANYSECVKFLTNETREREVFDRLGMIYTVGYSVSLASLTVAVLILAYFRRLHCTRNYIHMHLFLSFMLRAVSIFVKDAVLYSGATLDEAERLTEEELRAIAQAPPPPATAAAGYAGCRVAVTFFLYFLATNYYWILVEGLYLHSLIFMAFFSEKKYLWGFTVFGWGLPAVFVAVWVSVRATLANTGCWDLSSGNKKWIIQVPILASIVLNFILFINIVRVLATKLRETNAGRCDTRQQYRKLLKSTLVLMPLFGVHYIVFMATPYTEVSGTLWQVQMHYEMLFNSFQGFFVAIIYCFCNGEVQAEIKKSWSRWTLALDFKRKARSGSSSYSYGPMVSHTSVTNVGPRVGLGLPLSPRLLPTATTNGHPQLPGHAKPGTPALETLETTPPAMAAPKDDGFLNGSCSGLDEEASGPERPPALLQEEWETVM
Chain of Atrial natriuretic peptide receptor 2 (Homo sapiens) (P20594 whole entry, looked up): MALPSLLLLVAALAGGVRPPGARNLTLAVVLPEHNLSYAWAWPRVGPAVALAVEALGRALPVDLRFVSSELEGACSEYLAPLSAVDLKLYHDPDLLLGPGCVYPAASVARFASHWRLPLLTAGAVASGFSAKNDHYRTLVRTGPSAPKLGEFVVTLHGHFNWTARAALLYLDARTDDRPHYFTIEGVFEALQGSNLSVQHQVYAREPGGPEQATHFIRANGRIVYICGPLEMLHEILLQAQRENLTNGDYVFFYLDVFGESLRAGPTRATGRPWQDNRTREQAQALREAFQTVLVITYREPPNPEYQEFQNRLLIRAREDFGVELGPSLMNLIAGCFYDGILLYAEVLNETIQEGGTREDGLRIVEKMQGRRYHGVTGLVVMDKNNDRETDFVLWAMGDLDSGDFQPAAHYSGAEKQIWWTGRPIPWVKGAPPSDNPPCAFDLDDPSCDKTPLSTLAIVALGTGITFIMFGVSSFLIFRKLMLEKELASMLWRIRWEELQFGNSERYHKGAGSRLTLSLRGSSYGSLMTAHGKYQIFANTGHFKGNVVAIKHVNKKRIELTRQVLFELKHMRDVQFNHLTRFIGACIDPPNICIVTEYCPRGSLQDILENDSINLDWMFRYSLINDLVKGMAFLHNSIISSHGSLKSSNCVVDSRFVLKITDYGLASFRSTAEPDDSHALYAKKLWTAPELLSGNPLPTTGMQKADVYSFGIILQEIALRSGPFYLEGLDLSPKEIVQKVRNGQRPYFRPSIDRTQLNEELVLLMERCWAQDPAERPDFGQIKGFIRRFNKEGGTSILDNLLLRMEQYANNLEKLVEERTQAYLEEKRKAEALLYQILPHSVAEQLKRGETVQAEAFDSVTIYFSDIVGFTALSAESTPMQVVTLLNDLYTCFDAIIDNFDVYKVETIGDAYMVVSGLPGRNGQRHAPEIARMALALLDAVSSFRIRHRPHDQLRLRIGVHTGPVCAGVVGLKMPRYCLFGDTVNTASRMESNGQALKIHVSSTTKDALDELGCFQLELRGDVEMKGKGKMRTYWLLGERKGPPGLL

On to `O=C1NC(c2cccc([N+](=O)[O-])c2)=CCN1c1ccccc1O`, for which the Potency result in [1], in [2] and in assay [4] was “inactive” each time. Moreover, the result in [3] and in [5] was inactive.

With `CCCCCCn1c(=O)c2c(ncn2C)n(C)c1=O`, the Potency result in assay [2], in assay [6], in assay [7], in assay [8], in assay [9] and in [10] was “inactive” throughout. The Potency result in [11], in assay [12], in assay [13], in assay [14], in [15] and in assay [16] was “inactive” throughout. Moreover, the Potency entry in assay [17] and in [18] was “inactive” in each case.

As for `Clc1ccc2c(c1)N=C(N1CCNCC1)c1ccccc1N2`, in [1], the Potency was 14.7 µM (active). Besides, the Potency result in assay [2] and in [4] was “inactive” in each case. Moreover, the result in [3] and in assay [5] was inactive.

For the compound `O=[N+]([O-])c1ccc(-c2nc(-c3ccc(F)cc3)c(-c3ccncc3)[nH]2)cc1`, the Potency entry in [1] and in assay [2] was “inactive” throughout. Moreover, the result in [3] and in assay [5] was inactive.

Consider `NC(N)=NCCCCN=C(N)N`, for which the Potency result in [1] and in assay [4] was “inactive” in each case. The outcome in [3] and in assay [5] was inactive.

With `CN(C)c1cc2c(Nc3ccc4c(cnn4Cc4ccccc4)c3)ncnc2cn1`, the Potency entry in [1], in assay [2] and in assay [4] was “inactive” throughout. In assay [5], the call was inactive.

As for `Cc1ccc(Cl)c(OCC(O)CNC(C)(C)C)c1` (stereo not given), the Potency result in assay [2], in [6], in assay [7], in assay [8], in assay [9] and in assay [10] was “inactive” throughout. Besides, the Potency result in [11], in [12], in assay [13], in [14], in [15] and in assay [16] was “inactive” throughout. Further, the Potency result in [17], in assay [18] and in [19] was “inactive” throughout.

Turning to `COC(=O)C1=CO[C@@H](O)[C@@H]2C(CO)=CC[C@H]12`, the Potency entry in assay [1], in assay [2] and in assay [4] was “inactive” throughout. In addition, the result in assay [3] and in assay [5] was inactive.

As for `CCN(CC)CCNC(=O)c1ccc(NS(C)(=O)=O)cc1`, the Potency entry in [2] and in assay [4] was “inactive” in each case. The result in assay [3] and in assay [5] was inactive.

For `CCN1CCCC1CN` (stereo not given), the Potency entry in [2], in assay [6], in [7], in assay [8], in [9] and in assay [10] was “inactive” throughout. The Potency entry in assay [11], in assay [12], in assay [13], in assay [14], in assay [15] and in assay [16] was “inactive” throughout. Also, the Potency entry in assay [17], in assay [18] and in assay [19] was “inactive” each time.

Consider `CCCCC(CC)CNC(=O)CC(C)OC(=O)CCC(=O)O` (stereo not given), for which the Potency entry in [2], in [6], in assay [7], in assay [8], in [9] and in assay [10] was “inactive” each time. The Potency entry in assay [11], in assay [12], in [13], in assay [14], in assay [15] and in assay [16] was “inactive” throughout. In addition, the Potency entry in assay [17], in assay [18] and in [19] was “inactive” each time.

Take `Oc1ccccc1`: the Potency result in [2], in assay [6], in assay [7], in assay [8], in assay [9] and in assay [10] was “inactive” each time. Further, the Potency result in assay [11], in assay [12], in [13], in [14], in assay [15] and in assay [16] was “inactive” each time. For the same compound, the Potency result in assay [17] and in assay [18] was “inactive” throughout.

With `CCOC(=O)C(=O)CCCCCCl`, the Potency result in assay [2], in [6], in assay [7], in assay [8], in [9] and in assay [10] was “inactive” each time. Also, the Potency result in assay [11], in assay [12], in [13], in [14], in assay [15] and in [16] was “inactive” each time. For the same compound, the Potency entry in [17], in [18], in assay [19] and in assay [20] was “inactive” throughout.

Source of the values: PubChem BioAssay (NCATS).
